Among the data in ChEMBL document CHEMBL2218924, “A broad activity screen in support of a chemogenomic map for kinase signalling research and drug discovery” (Biochem J, 2013) are residual activity values, retold here.

In experiment [1] the target is Serine/threonine-protein kinase PAK 4 (Homo sapiens) (UniProt O96013). The following applies: at 1 µM.
Experiment [2] has the same target. The following applies: at 10 µM.
The target of experiment [3] is Serine/threonine-protein kinase PAK 5 (Homo sapiens) (UniProt Q9P286). The following applies: at 1 µM.
Serine/threonine-protein kinase PAK 5 (Homo sapiens), sequence (Q9P286 whole entry, looked up): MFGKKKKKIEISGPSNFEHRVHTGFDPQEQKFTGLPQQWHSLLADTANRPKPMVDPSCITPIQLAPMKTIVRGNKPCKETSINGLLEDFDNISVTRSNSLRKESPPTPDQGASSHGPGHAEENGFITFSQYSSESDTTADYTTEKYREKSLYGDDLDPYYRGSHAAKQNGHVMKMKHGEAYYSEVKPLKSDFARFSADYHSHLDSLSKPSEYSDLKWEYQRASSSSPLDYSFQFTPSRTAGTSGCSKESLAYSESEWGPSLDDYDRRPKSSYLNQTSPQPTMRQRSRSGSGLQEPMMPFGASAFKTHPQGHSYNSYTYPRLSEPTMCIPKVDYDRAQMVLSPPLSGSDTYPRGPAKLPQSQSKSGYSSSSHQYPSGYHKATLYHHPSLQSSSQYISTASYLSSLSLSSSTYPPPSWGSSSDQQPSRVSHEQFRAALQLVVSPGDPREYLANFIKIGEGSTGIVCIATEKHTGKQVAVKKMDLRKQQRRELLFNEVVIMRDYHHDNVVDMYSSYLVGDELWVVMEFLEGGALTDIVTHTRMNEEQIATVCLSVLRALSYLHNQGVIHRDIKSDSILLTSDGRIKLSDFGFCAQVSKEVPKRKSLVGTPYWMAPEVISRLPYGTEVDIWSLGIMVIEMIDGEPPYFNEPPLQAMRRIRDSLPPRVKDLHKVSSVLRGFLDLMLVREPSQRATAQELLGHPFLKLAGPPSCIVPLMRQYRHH
The target is the same in experiment [4]. The note with it: at 10 µM.
The target in experiment [5] is Serine/threonine-protein kinase PAK 6 (Homo sapiens) (UniProt Q9NQU5). The following applies: at 1 µM.
Serine/threonine-protein kinase PAK 6 (Homo sapiens), sequence (Q9NQU5 whole entry, looked up): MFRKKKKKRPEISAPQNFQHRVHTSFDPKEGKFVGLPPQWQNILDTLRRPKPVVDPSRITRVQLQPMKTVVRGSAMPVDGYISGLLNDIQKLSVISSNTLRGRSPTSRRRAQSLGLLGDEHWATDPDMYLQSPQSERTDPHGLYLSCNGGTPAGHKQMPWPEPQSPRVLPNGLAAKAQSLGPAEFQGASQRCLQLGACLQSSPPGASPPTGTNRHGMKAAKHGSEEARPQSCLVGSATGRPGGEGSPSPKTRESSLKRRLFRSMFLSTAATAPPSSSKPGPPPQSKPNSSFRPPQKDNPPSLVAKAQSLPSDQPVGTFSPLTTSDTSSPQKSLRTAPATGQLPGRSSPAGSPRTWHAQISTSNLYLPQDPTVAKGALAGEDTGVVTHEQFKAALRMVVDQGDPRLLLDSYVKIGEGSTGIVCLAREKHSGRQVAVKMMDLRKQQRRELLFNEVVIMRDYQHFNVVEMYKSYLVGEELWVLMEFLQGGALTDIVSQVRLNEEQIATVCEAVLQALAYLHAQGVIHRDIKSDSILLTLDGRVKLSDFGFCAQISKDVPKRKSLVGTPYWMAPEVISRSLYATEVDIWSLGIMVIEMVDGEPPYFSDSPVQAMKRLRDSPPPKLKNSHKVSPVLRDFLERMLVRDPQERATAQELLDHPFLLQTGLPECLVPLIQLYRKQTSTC
The target is the same in experiment [6]. The following applies: at 10 µM.
Experiment [7] has as its target PAS domain-containing serine/threonine-protein kinase (Homo sapiens) (UniProt Q96RG2). The note with it: at 10 µM.
The target in experiment [8] is Activated CDC42 kinase 1 (Homo sapiens) (UniProt Q07912). The note with it: at 1 µM.
Activated CDC42 kinase 1 (Homo sapiens), sequence (Q07912 whole entry, looked up): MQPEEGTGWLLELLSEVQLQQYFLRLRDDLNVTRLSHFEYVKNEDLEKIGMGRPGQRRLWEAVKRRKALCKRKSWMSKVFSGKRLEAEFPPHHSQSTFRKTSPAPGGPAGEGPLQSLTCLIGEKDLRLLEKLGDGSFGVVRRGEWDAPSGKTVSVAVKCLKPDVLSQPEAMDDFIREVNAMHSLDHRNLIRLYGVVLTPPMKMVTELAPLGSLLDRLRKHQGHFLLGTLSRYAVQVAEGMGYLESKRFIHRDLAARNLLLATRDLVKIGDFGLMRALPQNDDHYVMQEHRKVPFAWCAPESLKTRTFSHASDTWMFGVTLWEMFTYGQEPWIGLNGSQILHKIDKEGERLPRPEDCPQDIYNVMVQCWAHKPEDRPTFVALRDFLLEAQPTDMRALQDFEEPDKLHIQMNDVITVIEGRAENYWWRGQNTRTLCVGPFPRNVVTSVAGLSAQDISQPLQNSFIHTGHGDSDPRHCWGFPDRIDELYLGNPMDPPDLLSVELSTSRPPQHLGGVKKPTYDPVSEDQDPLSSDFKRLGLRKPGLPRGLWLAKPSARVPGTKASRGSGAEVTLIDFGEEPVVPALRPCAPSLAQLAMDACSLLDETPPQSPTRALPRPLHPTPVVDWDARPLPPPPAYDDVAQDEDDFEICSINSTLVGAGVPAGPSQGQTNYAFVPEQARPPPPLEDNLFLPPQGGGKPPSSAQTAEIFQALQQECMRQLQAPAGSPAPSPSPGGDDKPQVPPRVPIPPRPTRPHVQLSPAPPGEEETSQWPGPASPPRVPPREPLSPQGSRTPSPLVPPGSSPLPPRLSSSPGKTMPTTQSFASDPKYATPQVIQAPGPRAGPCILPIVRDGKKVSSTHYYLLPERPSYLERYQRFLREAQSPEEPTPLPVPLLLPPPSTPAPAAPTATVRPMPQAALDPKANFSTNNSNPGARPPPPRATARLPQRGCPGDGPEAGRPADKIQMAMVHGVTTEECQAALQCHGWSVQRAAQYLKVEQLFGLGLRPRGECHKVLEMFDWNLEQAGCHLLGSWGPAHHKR
Experiment [9] shares this target. The following applies: at 10 µM.
Experiment [10] addresses ALK tyrosine kinase receptor (Homo sapiens) (UniProt Q9UM73). The note with it: at 1 µM.
Experiment [11] has the same target. The note with it: at 10 µM.
The target of experiment [12] is T1, Activin receptor type-1B (Homo sapiens) (UniProt P36896).
T1 sequence (whole entry): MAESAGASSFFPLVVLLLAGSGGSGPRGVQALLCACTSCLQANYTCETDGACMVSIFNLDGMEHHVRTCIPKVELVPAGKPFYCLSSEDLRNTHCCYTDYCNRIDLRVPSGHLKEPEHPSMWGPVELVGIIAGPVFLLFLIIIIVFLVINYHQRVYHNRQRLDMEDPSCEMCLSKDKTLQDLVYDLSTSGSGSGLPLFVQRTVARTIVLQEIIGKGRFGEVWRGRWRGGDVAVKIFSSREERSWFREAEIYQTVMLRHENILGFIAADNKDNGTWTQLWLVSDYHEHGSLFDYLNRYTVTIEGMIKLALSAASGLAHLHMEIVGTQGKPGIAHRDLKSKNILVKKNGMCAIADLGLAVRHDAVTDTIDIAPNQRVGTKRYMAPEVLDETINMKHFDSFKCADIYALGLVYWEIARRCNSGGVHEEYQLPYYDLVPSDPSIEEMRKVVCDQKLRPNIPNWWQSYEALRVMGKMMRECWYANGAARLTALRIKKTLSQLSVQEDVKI
The note with it: at 1 µM.

For experiment [13], the target named is T1, Activin receptor type-1B (Homo sapiens). The following applies: at 10 µM.
In experiment [14] the target is T2, AMP-activated protein kinase (AMPK) alpha-1/beta-1/gamma-1 (Homo sapiens) (UniProt P54619+Q9Y478+Q13131). The note with it: at 1 µM.
The target in experiment [15] is T2, AMP-activated protein kinase (AMPK) alpha-1/beta-1/gamma-1 (Homo sapiens). The note with it: at 10 µM.
Experiment [16] concerns the target T3, AMP-activated protein kinase, AMPK (Homo sapiens) (UniProt P54646+O43741+P54619+Q9UGJ0+Q9Y478+Q13131+Q9UGI9). The note with it: at 1 µM.
In experiment [17] the target is T3, AMP-activated protein kinase, AMPK (Homo sapiens). The note with it: at 10 µM.
Experiment [18] deals with T4, NUAK family SNF1-like kinase 1 (Homo sapiens) (UniProt O60285).
T4 sequence (whole entry): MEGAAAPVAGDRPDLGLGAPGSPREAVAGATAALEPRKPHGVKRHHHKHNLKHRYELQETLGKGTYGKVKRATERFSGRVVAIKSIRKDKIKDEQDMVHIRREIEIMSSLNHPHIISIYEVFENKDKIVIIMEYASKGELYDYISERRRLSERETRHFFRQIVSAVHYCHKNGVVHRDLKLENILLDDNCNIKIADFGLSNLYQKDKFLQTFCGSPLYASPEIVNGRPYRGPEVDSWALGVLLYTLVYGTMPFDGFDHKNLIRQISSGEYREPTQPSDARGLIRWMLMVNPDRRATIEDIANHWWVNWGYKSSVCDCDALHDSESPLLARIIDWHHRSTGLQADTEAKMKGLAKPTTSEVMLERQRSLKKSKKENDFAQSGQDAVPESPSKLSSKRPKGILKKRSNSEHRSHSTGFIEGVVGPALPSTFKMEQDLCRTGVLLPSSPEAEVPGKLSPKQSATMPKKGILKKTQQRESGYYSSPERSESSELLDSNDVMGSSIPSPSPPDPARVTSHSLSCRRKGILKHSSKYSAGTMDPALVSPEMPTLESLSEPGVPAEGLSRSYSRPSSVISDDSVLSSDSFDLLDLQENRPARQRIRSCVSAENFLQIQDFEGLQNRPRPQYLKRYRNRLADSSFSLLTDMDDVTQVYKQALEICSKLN
The following applies: at 1 µM.

The target in experiment [19] is T4, NUAK family SNF1-like kinase 1 (Homo sapiens). The following applies: at 10 µM.
In experiment [20] the target is T5, Mitogen-activated protein kinase kinase kinase 5 (Homo sapiens) (UniProt Q99683).
T5 sequence (whole entry): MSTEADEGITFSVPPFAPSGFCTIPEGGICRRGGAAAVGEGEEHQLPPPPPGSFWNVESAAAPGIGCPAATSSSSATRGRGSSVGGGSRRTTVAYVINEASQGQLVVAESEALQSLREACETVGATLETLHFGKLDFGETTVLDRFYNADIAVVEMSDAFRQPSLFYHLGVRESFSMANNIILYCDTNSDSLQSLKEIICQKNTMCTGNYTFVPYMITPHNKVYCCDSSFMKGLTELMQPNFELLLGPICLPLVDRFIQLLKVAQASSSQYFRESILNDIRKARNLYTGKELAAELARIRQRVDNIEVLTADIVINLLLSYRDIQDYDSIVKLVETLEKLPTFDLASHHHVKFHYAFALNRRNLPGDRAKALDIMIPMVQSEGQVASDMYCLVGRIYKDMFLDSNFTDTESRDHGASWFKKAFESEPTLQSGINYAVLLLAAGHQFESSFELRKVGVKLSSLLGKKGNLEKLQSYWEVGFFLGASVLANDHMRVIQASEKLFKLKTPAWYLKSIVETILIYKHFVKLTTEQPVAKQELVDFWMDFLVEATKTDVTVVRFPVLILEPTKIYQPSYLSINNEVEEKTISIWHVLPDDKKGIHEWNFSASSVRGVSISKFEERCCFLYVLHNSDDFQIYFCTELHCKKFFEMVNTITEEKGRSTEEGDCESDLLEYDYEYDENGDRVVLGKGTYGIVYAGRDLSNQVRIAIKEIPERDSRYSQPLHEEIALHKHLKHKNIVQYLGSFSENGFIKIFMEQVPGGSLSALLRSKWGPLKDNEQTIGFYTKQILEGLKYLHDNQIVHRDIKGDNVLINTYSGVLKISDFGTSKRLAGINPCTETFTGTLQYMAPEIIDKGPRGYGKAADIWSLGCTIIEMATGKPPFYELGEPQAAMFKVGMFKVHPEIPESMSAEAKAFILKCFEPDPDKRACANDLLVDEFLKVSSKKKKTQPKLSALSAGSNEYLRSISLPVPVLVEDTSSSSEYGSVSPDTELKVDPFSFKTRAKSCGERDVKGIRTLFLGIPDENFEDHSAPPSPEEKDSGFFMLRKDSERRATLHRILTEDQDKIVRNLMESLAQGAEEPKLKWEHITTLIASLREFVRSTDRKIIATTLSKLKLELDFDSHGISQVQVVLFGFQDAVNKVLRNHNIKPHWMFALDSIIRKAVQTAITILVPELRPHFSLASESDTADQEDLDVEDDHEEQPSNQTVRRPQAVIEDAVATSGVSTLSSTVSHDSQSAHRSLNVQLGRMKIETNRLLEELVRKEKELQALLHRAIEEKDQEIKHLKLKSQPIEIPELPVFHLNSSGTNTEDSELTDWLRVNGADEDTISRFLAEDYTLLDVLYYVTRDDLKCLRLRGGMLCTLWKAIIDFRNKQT
The following applies: at 1 µM.

ALK tyrosine kinase receptor (Homo sapiens), sequence (Q9UM73 19-1620 limits assumed): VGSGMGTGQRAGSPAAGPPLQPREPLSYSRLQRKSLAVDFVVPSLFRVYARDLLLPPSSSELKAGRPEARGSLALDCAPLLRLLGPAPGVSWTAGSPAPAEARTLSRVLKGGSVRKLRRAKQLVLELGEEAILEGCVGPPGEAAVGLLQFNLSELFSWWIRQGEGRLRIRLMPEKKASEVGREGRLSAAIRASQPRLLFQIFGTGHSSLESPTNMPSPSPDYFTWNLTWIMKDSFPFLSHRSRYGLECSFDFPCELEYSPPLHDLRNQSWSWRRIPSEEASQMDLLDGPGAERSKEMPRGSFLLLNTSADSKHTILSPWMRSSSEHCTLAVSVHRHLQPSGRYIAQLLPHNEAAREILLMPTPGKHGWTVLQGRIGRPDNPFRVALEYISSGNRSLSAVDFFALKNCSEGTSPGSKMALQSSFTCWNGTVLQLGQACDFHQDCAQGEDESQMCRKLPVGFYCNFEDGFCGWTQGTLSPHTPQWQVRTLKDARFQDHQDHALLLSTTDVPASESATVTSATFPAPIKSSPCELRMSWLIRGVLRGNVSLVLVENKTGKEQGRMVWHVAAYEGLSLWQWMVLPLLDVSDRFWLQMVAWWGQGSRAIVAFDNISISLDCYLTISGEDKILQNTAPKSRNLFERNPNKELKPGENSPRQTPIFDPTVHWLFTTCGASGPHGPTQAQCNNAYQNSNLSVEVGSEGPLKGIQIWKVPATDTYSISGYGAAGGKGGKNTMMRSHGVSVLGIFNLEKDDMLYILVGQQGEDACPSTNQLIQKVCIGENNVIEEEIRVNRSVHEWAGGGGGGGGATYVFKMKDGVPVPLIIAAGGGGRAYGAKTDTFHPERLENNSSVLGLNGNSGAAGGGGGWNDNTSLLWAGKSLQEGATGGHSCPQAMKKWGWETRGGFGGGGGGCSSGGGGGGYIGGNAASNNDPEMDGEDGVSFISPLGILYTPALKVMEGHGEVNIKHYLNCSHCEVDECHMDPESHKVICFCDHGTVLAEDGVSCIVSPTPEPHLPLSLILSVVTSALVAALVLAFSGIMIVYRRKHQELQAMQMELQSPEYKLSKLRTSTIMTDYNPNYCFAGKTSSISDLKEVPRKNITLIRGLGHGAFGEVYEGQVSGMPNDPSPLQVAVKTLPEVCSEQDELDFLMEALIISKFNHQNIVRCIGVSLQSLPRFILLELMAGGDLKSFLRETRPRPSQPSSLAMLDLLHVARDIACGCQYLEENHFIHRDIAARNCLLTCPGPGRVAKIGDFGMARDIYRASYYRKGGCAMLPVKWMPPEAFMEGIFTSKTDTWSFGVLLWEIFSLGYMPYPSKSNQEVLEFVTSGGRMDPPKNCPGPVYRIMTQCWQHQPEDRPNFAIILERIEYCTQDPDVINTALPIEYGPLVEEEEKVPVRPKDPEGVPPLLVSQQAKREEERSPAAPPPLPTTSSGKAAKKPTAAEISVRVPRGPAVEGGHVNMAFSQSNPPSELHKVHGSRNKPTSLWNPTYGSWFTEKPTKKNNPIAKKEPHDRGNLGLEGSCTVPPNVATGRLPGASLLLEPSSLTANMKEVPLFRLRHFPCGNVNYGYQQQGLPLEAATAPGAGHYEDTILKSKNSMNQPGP
Serine/threonine-protein kinase PAK 4 (Homo sapiens), sequence (O96013 whole entry, looked up): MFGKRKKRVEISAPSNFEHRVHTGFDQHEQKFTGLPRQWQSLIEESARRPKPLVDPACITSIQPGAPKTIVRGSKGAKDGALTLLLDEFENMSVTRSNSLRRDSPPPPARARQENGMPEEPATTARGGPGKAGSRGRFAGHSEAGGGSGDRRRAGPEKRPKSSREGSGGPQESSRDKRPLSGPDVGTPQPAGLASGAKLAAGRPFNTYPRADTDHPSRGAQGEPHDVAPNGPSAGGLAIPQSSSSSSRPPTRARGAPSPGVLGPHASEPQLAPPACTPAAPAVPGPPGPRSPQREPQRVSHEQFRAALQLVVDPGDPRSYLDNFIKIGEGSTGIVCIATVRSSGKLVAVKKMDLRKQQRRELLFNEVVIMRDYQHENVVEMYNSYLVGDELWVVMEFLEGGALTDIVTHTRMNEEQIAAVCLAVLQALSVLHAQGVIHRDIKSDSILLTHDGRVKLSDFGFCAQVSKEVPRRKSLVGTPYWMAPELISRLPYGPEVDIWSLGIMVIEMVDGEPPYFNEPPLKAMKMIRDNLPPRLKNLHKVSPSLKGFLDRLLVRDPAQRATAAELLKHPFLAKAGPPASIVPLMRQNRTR

As for `N#C/C(=C(\N)Sc1ccc(N)cc1)c1ccccc1C(F)(F)F`, the residual activity in [1] turned out to be 101%; in experiment [2] it was 94%; in experiment [3] it was 90%; in experiment [4], 89%; in experiment [5], 96%; in experiment [6], 96%. Moreover, the residual activity in experiment [7] amounted to 105%; in experiment [8] it was 50%; in [9] it was 43%; in experiment [10], 65%; in experiment [11], 65%; in experiment [12], 108%. Besides, the residual activity worked out at 111% in experiment [13]; 75% in [14]; 57% in experiment [15]; 77% in experiment [16]; 62% in experiment [17]; 106% in experiment [18]. The residual activity in [19] is 62%; in experiment [20], 106%.
As to `Nc1ccc2ncnc(NCCc3ccc(Oc4ccccc4)cc3)c2c1`, the residual activity in experiment [1] was 107%; in experiment [2] it was 87%; in [3], 100%; in experiment [4] it was 81%; in [5], 95%; in experiment [6], 84%. Moreover, the residual activity in [7] worked out at 65%; in [8], 81%; in experiment [9], 55%; in experiment [10] it was 81%; in experiment [11], 67%; in experiment [12], 102%. The residual activity came to 103% in experiment [13]; 51% in [14]; 28% in experiment [15]; 65% in experiment [16]; 42% in experiment [17]; 108% in experiment [18]. Also, the results for the residual activity in experiment [19] and in [20] were 23% and 87%, respectively.
For `Cc1ccc(NC2=CC(=O)c3sc(C)nc3C2=O)cc1`, the residual activity stood at 98% in experiment [1]; 93% in experiment [2]; 121% in [3]; 94% in experiment [4]; 102% in [5]; 80% in [6]. Moreover, the residual activity in experiment [7] was determined as 82%; in experiment [8] it was 80%; in experiment [9] it was 71%; in experiment [10] it was 86%; in experiment [11] it was 93%; in experiment [12] it was 105%. In addition, the residual activity came out at 113% in experiment [13]; 88% in experiment [14]; 84% in experiment [15]; 94% in experiment [16]; 107% in [17]; 108% in [18]. Also, the residual activity came to 89% in [19] and 110% in experiment [20].
On to `CCN(CC)CCCCN1c2ccccc2Oc2ccc(Cl)cc21`, for which the residual activity in experiment [1] was determined as 107%; in experiment [2], 97%; in experiment [3], 100%; in experiment [4] it was 90%; in experiment [5], 104%; in experiment [6], 109%. Also, the residual activity in experiment [7] was found to be 13%; in experiment [8], 113%; in experiment [9], 81%; in experiment [10], 92%; in experiment [11], 132%; in experiment [12], 136%. The residual activity came out at 100% in experiment [13]; 116% in experiment [14]; 100% in experiment [15]; 131% in experiment [16]; 112% in experiment [17]; 115% in experiment [18]. Besides, the residual activity is 87% in [19] and 96% in experiment [20].
Turning to `CC(=O)O/N=C1\C(=C2\C(=O)Nc3cc(Br)ccc32)Nc2ccccc21`, the residual activity in experiment [1] stood at 100%; in [2], 67%; in experiment [3] it was 88%; in [4], 63%; in [5], 89%; in experiment [6] it was 67%. For the same molecule, the residual activity in experiment [7] stood at 108%; in [8] it was 48%; in [9] it was 15%; in [10], 58%; in experiment [11] it was 40%; in experiment [12] it was 100%. Moreover, the residual activity was determined as 119% in experiment [13]; 60% in [14]; 9% in [15]; 46% in [16]; 11% in experiment [17]; 56% in experiment [18]. In addition, the results for the residual activity in [19] and in experiment [20] were 19% and 92%, respectively.
With `O=C1NC(=O)c2cc(Nc3ccc(F)cc3)c(Nc3ccc(F)cc3)cc21`, the residual activity in experiment [1] is 89%; in experiment [2] it was 74%; in [3] it was 98%; in experiment [4], 66%; in experiment [5], 100%; in experiment [6], 64%. For the same molecule, the residual activity was determined as 51% in experiment [7]; 79% in experiment [8]; 34% in experiment [9]; 84% in [10]; 42% in experiment [11]; 129% in experiment [12]. In addition, the residual activity in experiment [13] is 88%; in experiment [14], 93%; in experiment [15], 73%; in experiment [16], 92%; in experiment [17] it was 66%; in experiment [18] it was 101%. The residual activity worked out at 75% in experiment [19] and 110% in [20].
With `O=C1NC(=O)/C(=C/c2ccc3c(c2)OC(F)(F)O3)S1`, the residual activity was found to be 102% in experiment [1]; 95% in experiment [2]; 80% in experiment [3]; 70% in experiment [4]; 81% in [5]; 78% in experiment [6]. Also, the residual activity in experiment [7] was found to be 37%; in experiment [8], 96%; in [9], 70%; in [10], 69%; in experiment [11] it was 77%; in experiment [12] it was 127%. Also, the residual activity in experiment [13] was 102%; in experiment [14], 81%; in [15], 66%; in experiment [16], 96%; in experiment [17], 70%; in experiment [18], 91%. The residual activity worked out at 87% in [19] and 85% in experiment [20].
